# PubChem BioAssay (NCI)
# Several values for one entry are separate records, joined by “and”; a condition that tells them apart may be missing. Identical values can stand only once. The panel holds about 83,000 compounds, 20% with a hit somewhere; the sample as a whole holds those more often.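 In brief: 96-well plates, 48 h treatment, single concentration, percent growth endpoint.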 Some structures have more than one record in an assay (separate samples or runs), and their calls can disagree. Activity calls are given as the source filed them. Rule for the calls: active = growth percent below 10; inactive = the rest.
# What was measured:
# Assay in all cases: NCI-60 one-dose screen, 48 h (100 = growth as untreated, 0 = no growth, -100 = all killed)
# Details in all cases: 10 µM unless noted
# [1] = tested on: T-47D breast
# [2] = tested on: BT-549 breast
# [3] = tested on: MDA-MB-435 melanoma
# [4] = tested on: MCF7 breast
# [5] = tested on: HCT-116 colon
# [6] = tested on: HCC-2998 colon
# [7] = tested on: KM12 colon
# [8] = tested on: SW-620 colon
SMILES,growth [1],growth [2],growth [3],growth [4],growth [5],growth [6],growth [7],growth [8]
COc1ccc2nc(Cl)cc(C)c2c1,98.5% (inactive) and 128% (inactive),130% (inactive) and 92% (inactive),93.6% (inactive) and 96.1% (inactive),92.1% (inactive) and 111% (inactive),107% (inactive) and 89.6% (inactive),108% (inactive) and 96.1% (inactive),99.3% (inactive) and 124% (inactive),
OC1CCC(Oc2cccc3cnc(Nc4ccc5nc[nH]c5c4)nc23)CC1 (configuration not stated),-7.14% (active) and 43.9% (inactive),,12.3% (inactive) and 58.4% (inactive),5.53% (active) and 17.9% (inactive),-6.99% (active) and 2.03% (active),8.35% (active) and 61.4% (inactive),1.29% (active) and 15.7% (inactive),5.88% (active) and 32.4% (inactive)
CC(C)CNC(=O)c1ccccc1C(=O)NC1(C(=O)NCC(C)C)CCCC1,106% (inactive) and 95.5% (inactive),,101% (inactive) and 105% (inactive),103% (inactive) and 106% (inactive),106% (inactive) and 104% (inactive),101% (inactive) and 103% (inactive),112% (inactive) and 104% (inactive),102% (inactive) and 106% (inactive)
CCOC(=O)C(C(=O)OCC)C(c1ccccc1)N1CCN(c2ccccc2)CC1 (configuration not stated),108% (inactive) and 98.7% (inactive),,102% (inactive) and 100% (inactive),97.8% (inactive) and 97.5% (inactive),98.3% (inactive) and 99.3% (inactive),114% (inactive) and 111% (inactive),111% (inactive) and 98.6% (inactive),113% (inactive) and 111% (inactive)
CN(C)c1ccc(C(=C2C=CC(=[N+](C)C)C=C2)c2ccccc2Cl)cc1,-33.3% (active) and -72.6% (active),-35.9% (active) and 1.51% (active),-40.9% (active) and -29% (active),,-66.7% (active) and -99.5% (active),-92.3% (active) and -98.8% (active),-94.6% (active) and -87.2% (active),
COc1ccccc1C(C)=O,106% (inactive) and 96.2% (inactive),,104% (inactive) and 112% (inactive),103% (inactive) and 96.6% (inactive),107% (inactive) and 102% (inactive),111% (inactive) and 107% (inactive),102% (inactive) and 111% (inactive),95.4% (inactive) and 105% (inactive)
CNc1cc(-c2cccc(OC(F)(F)F)c2)nc2ccc(N3CCCC3)cc12,-40.3% (active) and -55% (active) and -40.4% (active),-81.3% (active) and 74.1% (inactive) and 76.4% (inactive),35.8% (inactive) and -86.4% (active) and -70.6% (active),3.84% (active) and -19.7% (active) and 0.755% (active),-76% (active) and -90.3% (active) and -76.6% (active),,12.5% (inactive) and -3.68% (active) and 1.48% (active),
O=C(O)C1C2C=CC(C2)C1C(=O)O (configuration not stated),103% (inactive) and 79.5% (inactive) and 101% (inactive),,101% (inactive) and 19.1% (inactive) and 100% (inactive),97.4% (inactive) and 5.27% (active) and 104% (inactive),104% (inactive) and 17.3% (inactive) and 112% (inactive),117% (inactive) and 46.1% (inactive) and 107% (inactive),106% (inactive) and 25.4% (inactive) and 104% (inactive),
S=C1SCN(Cc2ccccc2)CN1Cc1ccccc1,41.4% (inactive),,85.5% (inactive),17.8% (inactive),7.28% (active),,5.8% (active),32.9% (inactive)
C=C1CC2(C)CCC(OC(=O)C3(C)OC3C)C(C)(OC(C)=O)C2CC1=C(C)C (configuration not stated),,,,67% [100 µM] (inactive) and 8.58% [100 µM] (active),,,,
O=C=NC(c1ccccc1)(c1ccccc1)c1ccccc1,,103% (inactive),108% (inactive),102% (inactive),93.5% (inactive),111% (inactive),103% (inactive),107% (inactive)
N#CC1(C#N)N[C@@H](c2ccsc2)[C@H]2C(=O)N(c3ccccc3)C(=O)[C@H]21,,,,22.5% [100 µM] (inactive) and 12.4% [100 µM] (inactive),,,,
CNC(=O)c1cc(Oc2ccc(NC(=O)Nc3ccc(Cl)c(C(F)(F)F)c3)cc2)ccn1,-8.57% (active) and 7.49% (active),,-27.3% (active) and -35.2% (active),2.9% (active) and 3.7% (active),0.741% (active) and 9.24% (active),,2.65% (active) and -14.7% (active),13.5% (inactive) and 5.39% (active)
Nc1ncnc2c1ncn2C1CC(O)C(CO)O1 (configuration not stated),112% (inactive) and 99.1% (inactive),,105% (inactive) and 107% (inactive),96.1% (inactive) and 97.1% (inactive),103% (inactive) and 100% (inactive),,114% (inactive) and 107% (inactive),115% (inactive) and 105% (inactive)
O=C(O)C1(C(=O)O)CCC1.[NH2-].[NH2-].[Pt+2],96.6% (inactive) and 102% (inactive),,108% (inactive) and 99.5% (inactive),98.5% (inactive) and 90.9% (inactive),107% (inactive) and 108% (inactive),,112% (inactive) and 100% (inactive),111% (inactive) and 103% (inactive)
O=C1c2ccccc2-c2c1c1ccccc1c(=O)n2-c1cccnc1,,,,21.1% [100 µM] (inactive) and 3.24% [100 µM] (active),,,,
CC(=O)C1=C(C)N2C(=NC3=C(CCc4ccccc43)C2c2ccc(Cl)cc2)S1 (configuration not stated),,,,24.9% [100 µM] (inactive) and 9.75% [100 µM] (active),,,,
CCCCCCCCCCCCCCCCOc1ccc(C)cc1,,112% (inactive),111% (inactive),102% (inactive),108% (inactive),105% (inactive),108% (inactive),101% (inactive)
CC1C2(C)OC(=N)C(C#N)(C(c3cccc([N+](=O)[O-])c3)O2)C1(C#N)C#N (configuration not stated),,,,98.4% [100 µM] (inactive),,,,
CCCCCCCCCCCCOc1ccccc1C=O,100% (inactive),,98.3% (inactive),,103% (inactive),,102% (inactive),101% (inactive)
C=C1C(=O)O[C@H]2C[C@@]3(C)[C@H](O)CCC(=C)[C@@H]3[C@@H](OC(C)=O)[C@H]12,,,,-83.4% [100 µM] (active) and -77.4% [100 µM] (active),,,,
